According to PubChem BioAssay AID798 (PCMD, 2007):
Hit rate of the full screen: of about 220,000 compounds, about 300 (0.14%) were called active. This excerpt belongs to a sample that is enriched for actives. Values without a mark were called inactive.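 How the source made its calls: active means inhibition of at least 40%; inactive means inhibition below 40%.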

molecular target: Coagulation factor XI (Homo sapiens) (UniProt P03951); test: factor XIa enzyme inhibition, large library – biochemical, 1536-well, primary screen (AID 798); details: purified FXIa, Boc-Glu-Ala-Arg-AMC fluorogenic substrate; at 5 µM; hits give high values;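 further: fluorescence of freed AMC excited at 355 nm; 0% = enzyme without compound and 100% = no enzyme blank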
Sequence (P03951 19-387 limits assumed): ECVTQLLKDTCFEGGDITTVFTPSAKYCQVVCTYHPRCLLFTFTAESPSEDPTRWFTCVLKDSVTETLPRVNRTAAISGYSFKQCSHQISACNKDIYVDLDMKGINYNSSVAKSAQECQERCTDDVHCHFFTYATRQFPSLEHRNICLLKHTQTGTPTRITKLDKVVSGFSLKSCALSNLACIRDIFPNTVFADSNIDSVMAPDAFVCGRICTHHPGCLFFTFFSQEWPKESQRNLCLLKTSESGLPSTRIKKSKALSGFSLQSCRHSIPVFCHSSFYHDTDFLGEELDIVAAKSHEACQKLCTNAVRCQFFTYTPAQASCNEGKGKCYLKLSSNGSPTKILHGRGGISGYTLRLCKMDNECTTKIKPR
Sequence (P03951 388-625 limits assumed): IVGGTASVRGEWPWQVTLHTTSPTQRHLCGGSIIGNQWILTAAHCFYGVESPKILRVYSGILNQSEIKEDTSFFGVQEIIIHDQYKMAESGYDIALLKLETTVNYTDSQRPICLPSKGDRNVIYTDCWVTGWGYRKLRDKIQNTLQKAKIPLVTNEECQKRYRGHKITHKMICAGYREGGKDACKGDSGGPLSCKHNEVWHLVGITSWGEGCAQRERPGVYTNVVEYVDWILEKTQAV

For `CN(CCc1ccccn1)C(=O)CCC1CCCN(Cc2ccccc2OC(F)F)C1` (stereo not given), which inhibition is on record?
The inhibition was -3.18%.

`COCCN(CCOC)c1nc(N)c2c(N)nc3c(c2c1C#N)CC(=O)N3Cc1ccc(Cl)cc1` was tested. Which inhibition did it give?
Its inhibition is -10.3%.

Which inhibition does the source give for `O=C(CCN1CCN(C/C=C/c2ccccc2)CC1)Nc1cccc(F)c1` here?
Its inhibition is -3.15%.

`COc1ccc(CN(Cc2ccc(OC)cc2)C(=O)c2cccs2)cc1` was tested. Which inhibition did it give?
The inhibition was 54.2% (active).

With `COc1ccccc1NC(=O)c1cc(Cl)nc2ccccc12` as the compound, how does the inhibition read?
The inhibition was -7.34%.

`COc1ccc(OCc2n[nH]c(=S)n2N)cc1` was tested. Which inhibition did it give?
The inhibition was -0.79%.

For `CC(C)OP(=O)(OC(C)C)C(Nc1ccccc1)c1cccc([N+](=O)[O-])c1` (stereo not given), which inhibition is on record?
The inhibition was 2.9%.

Which inhibition does the source give for `Cc1cccc(N2CCN(Cc3nc(C4CC4)no3)CC2)n1` here?
Its inhibition is -4.4%.

`COCCN(C(=S)Nc1cccc(Cl)c1C)C(C)c1ccco1` (stereo not given) was tested. Which inhibition did it give?
Its inhibition is -2.82%.

Which inhibition does the source give for `COc1ccccc1OCC(=O)OCn1c(SC)nnc(C)c1=O` here?
The inhibition was 5.82%.

How did the inhibition turn out when `COc1ccccc1-n1c(C)nc2cc(C(=O)NCc3ccc4c(c3)OCO4)ccc21` was run?
Its inhibition is 1.71%.

How did the inhibition turn out when `O=C1c2ccccc2C(=O)N1CCC(O)C[N+](=O)[O-]` (stereo not given) was run?
Its inhibition is 1.96%.

For `S=c1nc2ccccc2c2nc(-c3cccnc3)[nH]n12`, which inhibition is on record?
The inhibition was -1.46%.

With `COC(=O)c1sccc1-n1cccc1C(=O)C(=O)N1CCCCC1` as the compound, how does the inhibition read?
The inhibition was 0.21%.

`CCCCOc1ccc(C(=O)N/C(=C/C=C/c2ccccc2)C(=O)N2CCOCC2)cc1` was tested. Which inhibition did it give?
The inhibition was 5.26%.

Which inhibition does the source give for `CC12CN3CCN(CC(C3)/C1=N\NC(=O)c1ccccc1N)C2` here?
Its inhibition is -0.67%.

How did the inhibition turn out when `Cc1cc(C)nc(-n2ncc3c2CC(c2ccc(C(C)C)cc2)CC3=O)n1` (stereo not given) was run?
Its inhibition is 4.85%.

For `CCc1ccc(Oc2coc3cc(OC(=O)c4cc5ccccc5oc4=O)ccc3c2=O)cc1`, which inhibition is on record?
Its inhibition is -3.61%.

With `COc1ccc(C(=O)N/N=c2\oc3ccccc3cc2C(N)=O)cc1` as the compound, how does the inhibition read?
Its inhibition is 8.97%.

For `CC(C)(C)CC(C)(C)NCC(O)COCCOc1ccc(Br)cc1` (stereo not given), which inhibition is on record?
The inhibition was 1.54%.

For `Cc1ccc(NC(=O)C2CCCN(S(=O)(=O)c3c(C)noc3C)C2)c(C)c1` (stereo not given), which inhibition is on record?
The inhibition was -3.38%.

For `C/C=C(/C)C(=O)O[C@@H]1c2cc3c(c4c2[C@@]2(CO4)C(=O)C(OC)=C(OC)C=C2C[C@@H](C)[C@H]1C)OCO3`, which inhibition is on record?
Its inhibition is 0.96%.

Which inhibition does the source give for `O=S(=O)(Nc1ccc2cn[nH]c2c1)c1ccccc1` here?
Its inhibition is -7.54%.

With `CCOC(=O)CN(C)S(=O)(=O)c1ccc(-c2cc(C(=O)OC)sc2C(F)(F)F)cc1` as the compound, how does the inhibition read?
Its inhibition is 32.6%.

`FC(F)(F)c1cccc(-c2nc(COc3ccc(Cl)cc3Cl)no2)c1` was tested. Which inhibition did it give?
The inhibition was 2.41%.
